Reference: PubChem BioAssay AID1347165 (National Center for Advancing Translational Sciences (NCATS), 2019)
About 5,700 (2.6%) of roughly 220,000 compounds were called active. Roughly 18% stayed inconclusive and do not appear here. Only a selection was taken, and actives are over-represented in it overall. Values without a mark were called inactive. Calls follow the shape of the dose curve; as a rule, active = well fitted inhibition curve with a large enough effect; inconclusive = small, poorly fitted or top-dose-only effect; inactive = no such curve, though single readings can be large or run the other way.

molecular target: Lysine-specific demethylase 5B (Homo sapiens) (UniProt Q9UGL1); test: Primary screen for KDM5B Histone Demethylases FDH-coupled qHTS; details: FDH-coupled NADH fluorescence (FDH is formaldehyde dehydrogenase); series mostly up to 57.7 µM; activity change, negative = inhibition: at the top concentration; also: nearly all actives have a fitted effect of over 70% in size; as to activity change, negative = inhibition: 0% is about no effect
Sequence (Q9UGL1 whole entry, looked up): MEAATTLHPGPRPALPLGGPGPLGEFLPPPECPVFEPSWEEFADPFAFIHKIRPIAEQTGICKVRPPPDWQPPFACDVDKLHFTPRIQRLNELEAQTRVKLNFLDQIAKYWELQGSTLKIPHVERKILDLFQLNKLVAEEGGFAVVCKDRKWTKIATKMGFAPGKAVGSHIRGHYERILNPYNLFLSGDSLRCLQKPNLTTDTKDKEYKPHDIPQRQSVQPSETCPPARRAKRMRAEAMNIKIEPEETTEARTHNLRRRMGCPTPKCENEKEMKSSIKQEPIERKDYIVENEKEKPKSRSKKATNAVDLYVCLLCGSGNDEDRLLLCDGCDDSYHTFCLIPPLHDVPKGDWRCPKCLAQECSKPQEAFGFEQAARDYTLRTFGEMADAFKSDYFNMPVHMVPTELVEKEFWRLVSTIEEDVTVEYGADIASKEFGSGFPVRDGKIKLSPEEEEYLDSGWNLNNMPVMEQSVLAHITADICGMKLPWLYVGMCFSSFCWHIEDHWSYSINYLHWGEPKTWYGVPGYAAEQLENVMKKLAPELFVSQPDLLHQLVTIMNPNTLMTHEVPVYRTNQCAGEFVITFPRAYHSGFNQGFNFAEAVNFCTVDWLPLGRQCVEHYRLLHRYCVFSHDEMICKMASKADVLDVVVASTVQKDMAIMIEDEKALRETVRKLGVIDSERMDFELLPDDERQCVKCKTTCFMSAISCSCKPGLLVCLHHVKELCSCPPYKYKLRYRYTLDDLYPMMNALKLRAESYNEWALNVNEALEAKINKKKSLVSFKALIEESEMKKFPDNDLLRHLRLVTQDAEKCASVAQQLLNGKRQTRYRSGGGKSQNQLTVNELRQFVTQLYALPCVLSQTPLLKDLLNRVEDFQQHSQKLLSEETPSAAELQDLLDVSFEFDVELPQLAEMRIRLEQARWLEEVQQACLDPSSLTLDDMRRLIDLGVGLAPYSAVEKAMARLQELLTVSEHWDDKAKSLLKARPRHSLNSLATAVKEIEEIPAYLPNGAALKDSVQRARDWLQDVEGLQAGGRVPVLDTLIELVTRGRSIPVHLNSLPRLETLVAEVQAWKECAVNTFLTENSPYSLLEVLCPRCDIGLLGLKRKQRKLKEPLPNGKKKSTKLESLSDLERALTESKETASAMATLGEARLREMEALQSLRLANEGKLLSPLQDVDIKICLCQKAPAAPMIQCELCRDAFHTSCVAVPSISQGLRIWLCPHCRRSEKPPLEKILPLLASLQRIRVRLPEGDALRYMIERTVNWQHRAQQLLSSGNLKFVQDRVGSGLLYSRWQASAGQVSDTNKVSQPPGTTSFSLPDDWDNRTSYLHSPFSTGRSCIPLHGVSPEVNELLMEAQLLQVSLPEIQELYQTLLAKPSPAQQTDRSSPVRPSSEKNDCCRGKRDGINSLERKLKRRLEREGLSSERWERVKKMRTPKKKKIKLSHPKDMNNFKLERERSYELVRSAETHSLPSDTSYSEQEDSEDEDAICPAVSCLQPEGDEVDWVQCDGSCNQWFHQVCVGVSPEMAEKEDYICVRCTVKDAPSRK
Outline: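 qHTS format, multiple compound concentrations. Buffer 50 mM HEPES pH 7.5/0.01% Tween-20; 200 nM KDM5BΔAP final; 10 min compound preincubation; substrate-mix levels 12.5 µM peptide, 25 µM α-KG, 0.25 mM NAD⁺; 30 min RT; ΔRFU.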
Potency is read from the fitted curve at half-maximal effect.

Compound | activity change, negative = inhibition | Potency
Cc1cccc(-c2cccc(NC(=O)C3CCCN(C(=O)CC(F)(F)F)C3)c2)c1 (configuration not stated) | -16.1% | –
CCn1c(SCC(=O)NC2=NCCS2)nnc1C(C)NC(=O)c1ccccc1F (configuration not stated) | -16.3% | –
Cc1cnc(CC2CCN(C(=O)c3cccc4[nH]ccc34)CC2)n1CC1CC1 | – | 22.4 µM (active)
COC1CN(c2cccc(F)c2)C12CCN(C1CCOCC1)CC2 (configuration not stated) | -39.5% | –
COc1cccc(-c2ccc(F)c(C(N)=O)c2)c1OC | -22.1% | –
CCCNC(=S)NNC(=O)CCC | 43.4% | –
Cc1cnc(C)c(N2CCN(C(=O)C3CCC(=O)N(CCc4cccc(F)c4)C3)CC2)n1 (configuration not stated) | 0.442% | –
COc1ccc(NC(=O)Cn2cccc2-c2nc(-c3ccc4c(c3)OCO4)no2)c(OC)c1 | 3.86% | –
COC(=O)C1CCN(C(=O)CC[C@H]2CNC(=O)[C@@H]3[C@@H](CCN3Cc3cccs3)N2C)CC1 | -14.8% | –
Cn1c(=O)c2c(ncn2CCC(=O)Nc2ccc(F)cc2F)n(C)c1=O | 19.5% | –
O=C(COC(=O)CCc1c[nH]c2ccccc12)NC1CC1 | 0.514% | –
CONC(=O)Cc1ccc(OC)cc1 | 15.6% | –
O=C(NCC1Cn2cccc2C(=O)N1Cc1ccccc1)c1ccco1 (configuration not stated) | 11.7% | –
COc1ccc(-c2c(C)oc3cc(OC(=O)c4ccc5c(c4)OCO5)ccc3c2=O)cc1 | -15.3% | –
FC(F)(F)c1ccc(CCNC(=S)NC2CC2)cc1 | 12.5% | –
CN(C)C(=O)c1cc(-c2cccc(C(F)(F)F)c2)c2nncn2n1 | – | 100 µM (active)
CCOC(=O)CN1C(=O)C2(CC(=O)Nc3[nH]ncc32)c2ccccc21 (configuration not stated) | 5% | –
CC(C)NC(=O)Cc1cccs1 | 18% | –
CC(C)Oc1ccc(/C(O)=C2\C(=O)C(=O)N(c3nccs3)C2c2cccc(Br)c2)cc1 (configuration not stated) | -24% | –
Cc1cc(C)c(CNC(=O)c2nc(-c3cccc(CO)c3)cc3c2ccn3C)c(=O)[nH]1 | – | 35.5 µM (active)
Cc1ccc(-n2c(SC(C)C(=O)c3ccc(F)c(F)c3)nnc2N2CCOCC2)cc1 (configuration not stated) | 16.4% | –
CC(C)N1C(=O)C2(CCCC2)C1C(=O)Nc1ccc2c(c1)N(C)CCC2 (configuration not stated) | – | 31.6 µM (active)
Cc1ccccc1CNC(=O)c1ccc2c(c1)CCCC2 | 19% | –
Cc1[nH]c2ccccc2c1C=O | 3.68% | –
COc1ccc(-c2noc(CCC(=O)Nc3ccn(C)n3)n2)cc1 | -1.76% | –
Cc1ccc(C(=O)N2CCC3(CC2)CC(=O)c2ccccc2O3)cc1 | – | 25.1 µM (active)

Compound | activity change, negative = inhibition | Potency
COCCSCC(=O)N1CCOC(C)(C)C1 | 26.5% | –
COc1ccccc1C1=NS(=O)(=O)N(C)C(C(=O)N2CCN(Cc3ccccc3)CC2)=C1 | -13.6% | –
COCCOCC(=O)N1CCC2(CC1)c1[nH]c3ccc(OC)cc3c1CCN2C | – | 28.2 µM (active)
COc1ccc(CNC(=O)c2ccc(CS(=O)c3ccc(C)cc3)o2)cc1OC (configuration not stated) | -8.94% | –
COc1ccc(CN2CC(Oc3ccc(OC)cc3)C2)cc1 | 29.7% [at 149 µM] | –
CCc1ccc(-n2nc(C)c3c(C(F)(F)F)cc(OCC(=O)NC(C)C)nc32)cc1 | 2.73% | –
Cc1ccc(S(=O)(=O)N2CCN(C)CC2)cc1C(=O)NC1CCCCC1 | 23.1% | –
C=CCN(C)C(=O)C[C@@H]1c2nc(NC(=O)c3ccc(C(C)(C)C)cc3)sc2C[C@@H]2[C@](C)(CO)[C@H](O)CC[C@]21C | – | 31.6 µM (active)
Cc1cccc(N2CCN(C(=O)c3cnc(N4CCCC4)nc3C)CC2)c1C | -25.8% | –
COc1ccc2cc(C(=O)N3C[C@@H](Oc4ccccc4)C[C@H]3C(=O)N3CCOCC3)[nH]c2c1 | – | 28.2 µM (active)
COc1ccc(OC)c(NC(=O)COc2c(C)cc(C)cc2C)c1 | 9.24% | –
COc1ccc(OC)c(S(=O)(=O)N2CCCC(C(=O)NCCc3ccccc3)C2)c1 (configuration not stated) | 26.3% | –
COc1ccc(NC(=O)CN(C)c2nc(CN3CCOCC3)nc3sc(C)c(C)c23)cc1 | 5.89% | –
O=C(c1ccnc(-c2nnc3ccc(N4CCOCC4)nn23)c1)N1CCCCC1 | -40.3% [at 86.2 µM] | –
O=C(COc1ccc2c(=O)c(-c3ccccc3)coc2c1)N1CCN(c2ccccn2)CC1 | -1.74% | –
CC(C)NC(=O)Nc1cccc(C(=O)Nc2cccc(Cl)c2)c1 | -1.45% | –
Cc1ccc2[nH]cc(CCNC(=O)c3ccccc3C)c2c1 | 6.05% | –
Cc1ccc(-c2nc3ccc(C(=O)N4CCC(CC(=O)N5CCCCCC5)CC4)cc3o2)cc1 | 3.43% | –
O=C(O)CSCc1cccnc1 | -4.43% | –
CCOC(=O)C1CCN(C(=O)c2cccc(S(=O)(=O)N(CC)c3ccccc3)c2)CC1 | -3.52% | –
CCNC(=O)NC(=O)C(C)OC(=O)c1ccc(C(=O)OC)cc1 (configuration not stated) | 8.54% | –
COc1cccc(NC(=O)C2(C#N)CCCC2)c1 | 12.7% | –
CC1=NS(=O)(=O)N(Cc2ccccc2)C=C1C(=O)OCc1noc(C)n1 | 2.43% | –
CCOC(=O)c1ccoc1CN1CCCC(O)C1 (configuration not stated) | 27.4% | –
O=C(CN1CCCCCC1)Nc1ccc(Cl)cc1F | -11.6% | –
COc1ccccc1C(=O)N1CCCC2(C1)Nc1cccnc1NC2=NCc1ccccc1 (configuration not stated) | – | 28.2 µM (active)
